Results from PubChem BioAssay AID488815 (Broad Institute, 2010).
Potency and affinity values are given separately. Inconclusive results are not listed. A call without a number means that no potency is given here. Activity calls are given as the source filed them. No rule for the calls is given here.

Target: CAAX prenyl protease 1 (Saccharomyces cerevisiae (strain ATCC 204508 / S288c)) (UniProt P47154)
Assay: yeast CAAX protease Ste24 inhibition – biochemical, S. cerevisiae, plate reader, cherry-pick, dose response (AID 488815)

Sequence of CAAX prenyl protease 1 (Saccharomyces cerevisiae (strain ATCC 204508 / S288c)) (P47154 whole entry, looked up): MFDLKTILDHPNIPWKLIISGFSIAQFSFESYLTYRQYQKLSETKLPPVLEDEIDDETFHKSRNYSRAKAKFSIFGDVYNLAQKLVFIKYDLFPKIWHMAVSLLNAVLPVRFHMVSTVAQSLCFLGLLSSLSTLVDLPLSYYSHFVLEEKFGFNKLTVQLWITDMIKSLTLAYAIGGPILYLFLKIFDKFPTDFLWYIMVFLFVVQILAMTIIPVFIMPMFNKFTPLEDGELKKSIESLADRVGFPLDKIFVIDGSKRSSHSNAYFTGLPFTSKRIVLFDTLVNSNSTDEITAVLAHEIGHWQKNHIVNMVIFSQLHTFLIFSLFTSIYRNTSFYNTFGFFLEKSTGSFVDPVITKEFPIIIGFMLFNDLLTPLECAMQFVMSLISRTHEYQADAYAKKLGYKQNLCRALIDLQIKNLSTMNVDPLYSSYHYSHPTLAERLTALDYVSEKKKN

| Compound | outcome |
| --- | --- |
| COc1cccc(-c2csc(N3CCN(C(=O)NC45CC6CC(CC(C6)C4)C5)CC3)n2)c1 | inactive |
| CCOC(=O)c1cc(-c2ccccc2)sc1NC(=O)C(C)Sc1nnnn1C (stereo unspecified) | inactive |
| Cc1cccc(N2C(=O)c3cccc4c(N5CCCCC5)c([N+](=O)[O-])cc(c34)C2=O)c1C | inactive |
| O=C(CCNC(=O)N1CC(=O)Nc2ccccc21)NCCc1cccc(F)c1 | inactive |
| CCN(CC)CCN(C(=O)c1ccc2ccccc2c1)c1nc2ccc(F)cc2s1 | inactive |
| Cc1cc(Cl)c2oc(C(=O)N3CCN(C(=O)c4ccco4)CC3)c(C)c2c1 | inactive |
| NS(=O)(=O)c1ccc(NC(=O)/C=C/c2cn(-c3ccccc3)nc2-c2cccc(Cl)c2)cc1 | inactive |
| CCn1nc(C)cc1C(=O)NC1CC(C)(C)Cc2c1cnn2-c1cccc(F)c1 (stereo unspecified) | inactive |
| CCCOc1ccccc1C(=O)NCCCC(=O)O | inactive |
| COc1ccc(C(C(=O)NC2CCCCC2)N(C(=O)c2snc(C(N)=O)c2N)c2ccc(OC)cc2OC)cc1 (stereo unspecified) | inactive |
| O=C1NC2(C=Cc3c(ccc4ccccc34)O2)Oc2ccccc21 (stereo unspecified) | inactive |
| COc1ccc(Br)cc1C(=O)Nc1cc(C)cc(C)c1 | inactive |
| CN(C)CCN(C(=O)c1ccc2ccccc2c1)c1nc2ccc(F)cc2s1 | inactive |
| CCN(Cc1ccccc1)S(=O)(=O)c1ccc(C(=O)N(CCCN(C)C)c2nc3c(C)c(C)ccc3s2)cc1 | inactive |
| CCn1cc(/C=C(\NC(=O)c2ccccc2)C(=O)N2CCOCC2)c2ccccc21 | inactive |
| COC(C[C@@H]1O[C@@H]1C(=O)[C@@H](C)OCc1ccccc1)OC | inactive |
| Cc1cc2cc(C(=O)N3CCc4c([nH]c5ccccc45)C3c3ccccn3)ccc2o1 (stereo unspecified) | inactive |
| O=C(COC(=O)c1ccc(S(=O)(=O)N2CCCC2)cc1)NCc1ccccc1 | inactive |
| COc1ccc(Cl)cc1Nc1nc(C)nc2c1oc1ccccc12 | inactive |
| O=C(Nc1ncccn1)c1ccc([N+](=O)[O-])cc1 | inactive |
| O=C(O)CCCC[C@@H]1SC[C@@H]2NC(=O)N[C@@H]21 | inactive |
| CC(C)CNC(=O)COc1cccc(C(=O)NCc2ccccc2)c1 | inactive |
| CCSCCOC(=O)C1=C(C)NC(=O)NC1c1ccccc1 (stereo unspecified) | inactive |

| Compound | outcome |
| --- | --- |
| CCCCOC(=O)Nc1nc(C)c(C(=O)OCC)s1 | inactive |
| O=C(COc1ccccc1)Nc1cccc(-c2nc3cc4ccccc4cc3[nH]2)c1 | inactive |
| Cc1cccc(NC(=O)c2cc(S(=O)(=O)N3CCCCC3)c[nH]2)c1C | inactive |
| COc1nc(-c2ccccc2)ccc1-c1noc(-c2ccccc2F)n1 | inactive |
| Cc1cccc(N2CCc3c2nc2ccc(Br)cc2c3N)c1 | inactive |
| COc1cccc(/C=N/NC(=O)c2nnn(-c3nonc3N)c2C(C)C)c1OCc1ccc(F)cc1 | inactive |
| C/C(Cl)=C\Cn1c(O)c(N=NC(N)=S)c2cc(Br)ccc21 | inactive |
| c1ccc(Nc2cccc(Nc3ccccc3)n2)cc1 | inactive |
| CC(=O)c1c(O)cc(O)c(C(C)=O)c1O | inactive |
| Cc1ccc(S(=O)(=O)c2cn(C)c3cc(N4CCOCC4)c(F)cc3c2=O)cc1 | inactive |
| Cc1cc(C(=O)N[C@H](c2ccccc2)[C@@]2(C)C[C@@H]2[C@@H](C)C(=O)Nc2ccc3ccccc3c2)n(C)n1 | inactive |
| O=C(Nc1ccc(F)cc1)Oc1ccccc1N1CCOCC1 | inactive |
| CN1C(=O)/C(=C/c2cccc(Cl)c2)Sc2ccc(C(=O)N3CCOCC3)cc21 | inactive |
| CCN1CCN(CC(O)COc2ccc3c(C)cc(=O)oc3c2)CC1 (stereo unspecified) | inactive |
| O=C(CCNS(=O)(=O)c1ccc2[nH]c(=O)oc2c1)NCc1ccccc1 | inactive |
| CCO[C@@H]1OC(C(=O)N2CCN(Cc3ccccc3)CC2)=C[C@H](c2ccccc2)[C@H]1CCCO | inactive |
| Nc1c(Cl)cc(C2=NCCn3nc4cc(C(F)(F)F)ccc4c32)cc1Cl | inactive |
| Cc1ccccc1OC(C)C(=O)N1CCC(Cc2ccccc2)CC1 (stereo unspecified) | inactive |
| O=C1CN(C(=O)NCC(=O)N2CCCC2)c2ccccc2N1 | inactive |
| CN(C(=O)COC(=O)c1cc([N+](=O)[O-])ccc1Sc1ccccc1)C1CCS(=O)(=O)C1 (stereo unspecified) | inactive |
| CSc1ccc(C(=O)C2CCCN(C(=O)c3cccnc3SC)C2)cc1 (stereo unspecified) | inactive |
| CCOc1ccc(N(CC(=O)NC2CC3CCC2C3)S(=O)(=O)c2ccccc2)cc1 (stereo unspecified) | inactive |
| COc1ccc(-n2nc(C(=O)NCC(=O)N3CCC(C)CC3)c3ccccc3c2=O)cc1 | inactive |
